# Screening data as filed in PubChem BioAssay.
# Most compounds without a hit are left out; they make up all but 10% or so of the library.
# HP1b chromo inh: blocks HP1-beta chromodomain binding to methylated histone tails; P83916; AlphaScreen HP1-beta / biotin-H3K9me3 peptide binding; Potency, µM (series often up to 114 µM), hits mostly inhibitors; hit rate 0.56% among 390,000; AID 540317; note: nearly all actives have a fitted effect of over 70% in size
#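 HP1-beta protein (50 nM final) preincubated 30 min at room temperature with biotinylated H3(1-18)K9me3 peptide (50 nM) in PBS pH 7.4, 0.01% Tween-20, then compound added for 30 min. AlphaScreen streptavidin donor/nickel chelate acceptor beads (10 ug/mL final), 30 min dark, luminescence read.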
# BAZ2B block: inhibitors of human BAZ2B bromodomain; hit rate 4.4% among 360,000; Q9UIF8; AID 504333; AlphaScreen BAZ2B-H3K14Ac peptide displacement; Potency, µM (top dose mostly 114 µM), most hits filed as inhibitors; note: nearly all actives have a fitted effect of over 60% in size
#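 Inhibition is scored as reduced AlphaScreen emission. The BAZ2B/b-H3(5-23)K14Ac complex (50 nM each) in PBS pH 7.4, 0.01% Tween-20 meets compound (up to 110 uM) for 30 min at RT before bead addition.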
# JMJD2A Tudor: JMJD2A Tudor domain (human) inhibition; AID 504339; Potency, µM (highest dose often 114 µM), most hits filed as inhibitors; hit rate 4.4% among 390,000; AlphaScreen JMJD2A-Tudor / H3K4me3 peptide binding; note: nearly all actives have a fitted effect of over 50% in size
# Six1-Eya2 blk: Six1/Eya2 interaction inhibition; AlphaScreen GST-Six1/His-Eya2 binding, biochemical; hits give low values; Q15475+O00167; hit rate 0.56% among 360,000; activity change, % (test concentration not listed); in the data active = activity change below about -65%; inconclusive = mostly about -30% to -63%
#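 AlphaScreen with GST-Six1 and His-Eya2 (5X mix: 250 nM and 500 nM), glutathione donor and nickel acceptor beads; buffer 50 mM Tris pH 8.0, 300 mM NaCl, 1 mM TCEP; 1 h at 37 C in the dark.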
# G9a inh: G9a (human) methyltransferase inhibition | hit rate 8.8% among 350,000 | Potency, µM (titrated, usually from 102 µM), usual class: inhibitors | AID 504332 | G9a H3K9 monomethylation, AlphaScreen, 2 h; note: nearly all actives have a fitted effect of over 75% in size
#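 AlphaScreen read-out: biotin-H3K9 peptide (500 nM) methylation by 20 nM enzyme with 20 uM SAM, 2 h at room temperature after 15 min compound preincubation; anti-monomethyl H3K9 antibody plus donor/acceptor beads, 10 min dark.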
# CtBP-E1A inh: blocks the CtBP interaction with E1A | activity change, % (test concentration not listed) | hit rate 0.49% among 340,000 | AlphaScreen GST-E1A/His-CtBP binding, 1536-well; hits give low values | AID 651724; in the data active = activity change below about -65%; inconclusive = mostly about -30% to -63%
#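 Protein mix (5X: 125 nM each GST-E1A, His-CtBP) was incubated with pinned compound 2 h at 37 deg C in dark, in 50 mM Tris pH 8.0 buffer with 300 mM NaCl. Glutathione donor and nickel acceptor beads followed; AlphaScreen signal read after 1 h.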
# Numbers stand for hits; . = inactive; ? = inconclusive; / = no result shown; [ ] = dose if it differs, or a comment. Unless noted, calls come from the whole dose curve; as a rule, active = well fitted inhibition curve with a large enough effect; inconclusive = small, poorly fitted or top-dose-only effect; inactive = no such curve, though single readings can be large or run the other way.
SMILES,HP1b chromo inh,BAZ2B block,JMJD2A Tudor,Six1-Eya2 blk,G9a inh,CtBP-E1A inh
O=C(c1ccc(N2CCOCC2)c([N+](=O)[O-])c1)N1CCCCC1,.,.,.,.,.,.
COC(=O)c1ccc2c(=O)n(Cc3ccc(C(=O)NCCCN4CCOCC4)cc3)c(=S)[nH]c2c1,.,.,.,.,?,.
CCCN(CC(=O)Nc1ccccc1C)C(=O)c1ccc(N2CCCC2)c([N+](=O)[O-])c1,.,.,?,.,.[0.501 µM],.
Cc1cccn2c(/C=N/OCc3cccc(F)c3)c(-c3ccc(Cl)cc3)nc12,.,.,.,.,.[0.0925 µM],.
COC(=O)C1=C(C)N(CCc2ccc(OC)c(OC)c2)C(=O)/C1=C\c1ccc(O)cc1,.,?,?,.,10µM,.
O=C1NN(c2ccccc2)C(=O)/C1=C\c1ccccc1,.,.,.,.,40µM,.
O=C(Nc1ccc(-c2ccccc2)cc1)c1ccccc1,.,.,.,.,.[0.501 µM],.
Cc1noc(C)c1CSc1ccccc1C(=O)OC(C)C(N)=O (centres undefined),.,.,.,.,?,.
CC(=O)c1ccc(NC(=O)C2C3C=CC(O3)C2C(=O)O)cc1 (centres undefined),.,.,?,.,?,.
O=[N+]([O-])c1cccc(S(=O)(=O)c2ccc(NCCO)c([N+](=O)[O-])c2)c1,?,.,14µM,.,.,.
O=[N+]([O-])c1ccc(Cl)c2c1C1C=CCC1C(c1ccccn1)N2 (centres undefined),?,45µM,40µM,?,20µM,.
Cc1ccc(-n2[nH]c(C)c(C=Nc3ccc(S(=O)(=O)Nc4nccs4)cc3)c2=O)cc1C,.,?,.,?,.,.
O=C(COC(=O)/C=C/c1cccc(F)c1)Nc1ncccn1,.,56µM,?,.,71µM,.
COC(=O)C1=C(C)NC(=O)NC1c1ccc(-c2ccccc2Cl)o1 (centres undefined),.,.,.[11.4 µM],.,?,/
CC1=C(c2ccc(C(C)C)cc2)S(=O)(=O)NC1=NCc1ccc(OC(C)C)cc1,.,.,.,/,.,/
Cc1cc(=O)[nH]c(N/N=C/C=C/c2ccccc2)n1,.,.,.,.,.,.
CC(=O)NC(=S)NNC(=O)C(c1ccccc1)c1ccccc1,.,.,?,.,11.2µM,/
CCOC(=O)N1CCC(N2C(=O)c3ccc(C(=O)NCc4ccco4)cc3C2=O)CC1,.,.,.,.,71µM,.
CCc1ccc(CNC(=O)c2ccc3c(c2)nc2n3CCOC2)cc1,.,.,.,/,.,/
CCC(C)NC(=O)C1CCN(CCCc2ccccc2)CC1 (centres undefined),.,50.1µM,10µM,.,14.1µM,.
Cc1ccc(C)c(Nc2nc3c(S(=O)(=O)c4ccc(C(C)C)cc4)nnn3c3ccsc23)c1,.,79.4µM,.,/,.,/
CCS(=O)(=O)N1CCc2cc(C(=O)Nc3ccc(Br)cc3F)ccc21,.,?,?,/,.,/
CC(C)N1C(=O)S/C(=C\c2ccc(-c3ccc(Cl)c(C(=O)O)c3)o2)C1=O,.,.,79µM,.,40µM,/
Cc1cccc(OC(=O)n2c(=S)oc3cc(Cl)ccc32)c1,.,.,79.4µM,.,2.82µM,.
Cc1[nH]c2ccc(C(=O)OC(C)C(=O)N(C)C3CCCCC3)cc2c1C (centres undefined),?,56µM,?,.,45µM,.
SMILES,HP1b chromo inh,BAZ2B block,JMJD2A Tudor,Six1-Eya2 blk,G9a inh,CtBP-E1A inh
O=C(O)CN1CCCCC1,.,?,.,.,?,.
COc1ccc(N2CCN(C(=O)CCCCCn3c(=O)[nH]c4ccsc4c3=O)CC2)cc1,.,.,.,.,40µM,.
Nc1ccccc1SCc1cn2cccnc2n1,.,.,.,.,35.5µM,.
CC1CN(CC(O)COCc2ccc3c(c2)OCO3)CC(C)O1 (centres undefined),.,.,.,.,.,.
O=[N+]([O-])c1cc(Br)c(O)c(/C=N/Nc2nnnn2-c2cccc3ccccc23)c1,.,79µM,56µM,?,.[12.7 µM],-70
CCn1c(C(C)NC(=O)c2cccc(C)c2)n[nH]c1=S (centres undefined),.,.,.,.,45µM,.
Cc1ccc(N2C(=O)C(CC(=O)Nc3ccc(F)cc3)N(Cc3ccc4c(c3)OCO4)C2=O)cc1 (centres undefined),.,.,.,/,.,/
